Sampled rows, rich in hits. Any-hit rate of the full collection: about 1.2%.
Neddyl block = cullin neddylation inhibition. TR-FRET cullin neddylation, biochemical. P61081+Q13564. inhibition, % at 25 µM. actives 0.58% (n = 360,000); in the data active means inhibition above about 36%
NOD2 RIPK2 PPI = inhibitors of human NOD2-RIPK2 interaction; O43353; CHO BLA complementation NOD2-RIPK2, CCF4 ratio; inhibition, % at 4.98 µM; actives 0.38% (n = 360,000); in the data active means inhibition above about 21%;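 further: 0% = vehicle only and 100% = reference blocker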
TLR4 MyD88 comp = blocks binding of human TLR4 to MyD88. HeLa CL3-4 TLR4/MyD88 BLA complementation, FRET ratio. inhibition, % at 8.4 µM. actives 0.18% (n = 200,000). AID 861; in the data active means inhibition above about 25%;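 further: 0% = vehicle and 100% = reference inhibitor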
GC-A act = GC-A (human) enzyme activation; P16066; HEK293 GC-A cells, cGMP TR-FRET, EC30 ANP; 0% at EC30 ANP, 100% saturating ANP; activation, % at 10 µM; actives 0.14% (n = 370,000); AID 1671463; in the data active means activation above about 40%
TLR9-MyD88 inh = inhibitors of human TLR9-MyD88 binding | Q9NR96+Q99836 | CHO BLA complementation TLR9-MyD88, CCF4 FRET ratio | inhibition, % at 4.98 µM | actives 0.21% (n = 340,000) | AID 504734;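 active means inhibition above the mean over all tested compounds plus 3 SD, cut at about 21% in these data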;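 further: 0% = DMSO only wells and 100% = clavulanate BLA inhibitor control wells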
GC-B act = GC-B (human) receptor activation | AID 1920062 | P20594 | activation, % at 10 µM | HEK293-GC-B cells, CNP EC30, cGMP TR-FRET; 0% at EC30 CNP, 100% saturating CNP | actives 0.11% (n = 370,000);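 active means activation at 10 µM reaching about 35% in either raw or pattern-adjusted values, limit read from the data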
TLR9-MyD88 conf = confirmation of human TLR9-MyD88 binding inhibitors | actives 51% (n = 680) | CHO TLR9/MyD88 BLA complementation, CCF4 FRET ratio | inhibition, % at 4.98 µM | AID 540250 | shares compounds with TLR9-MyD88 inh;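 active means mean inhibition across three repeats above about 21% taken from the earlier screen, limit read from the data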;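 further: blue over green emission ratio reports constitutive TLR9 MyD88 association via BLA complementation; 0% = DMSO vehicle wells and 100% = clavulanate BLA inhibitor wells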
BLA counter-1 = non-selective beta-lactamase inhibitors in TLR9-MyD88 counter-screen; shares compounds with TLR9-MyD88 inh; CHO-BLA cells, CCF4 FRET ratio, BLA reporter; inhibition, % at 4.98 µM; actives 7% (n = 680);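 active means mean inhibition above a 50% cutoff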;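 further: counterscreen of TLR9-MyD88 hits on CMV-driven BLA in CHO-K1 cells; 0% = DMSO alone and 100% = clavulanate blocking BLA; higher means less blue over green ratio so more BLA blockade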
TLR9 CHO cytotox = CHO cell toxicity counter-screen for TLR9-MyD88 inhibitors; shares compounds with TLR9-MyD88 inh; TLR9-MyD88 CHO cells cytotoxicity, luminescence; inhibition, % at 4.98 µM; actives 39% (n = 680); AID 588336; in the data active means inhibition above about 11%
NOD2-RIPK2 conf = NOD2-RIPK2 interaction inhibition confirmed; shares compounds with NOD2 RIPK2 PPI; CHO cells, NOD2-RIPK2 BLA complementation, CCF4 FRET; inhibition, % at 4.98 µM; actives 70% (n = 1,200);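 active means mean inhibition across replicates above a set limit taken from the earlier primary screen, cut at about 21% in these data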;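 further: 0% = DMSO-only wells and the high end = clavulanate BLA-blocked wells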
BLA counter-2 = counter-screen for NOD2-RIPK2 interaction inhibitors: BLA reporter | shares compounds with NOD2 RIPK2 PPI | CHO BLA reporter, CCF4 FRET ratio, counterscreen | inhibition, % at 4.98 µM | actives 57% (n = 1,200) | AID 624371;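 active means mean inhibition above the low-control mean inhibition plus three low-control SD, cut at about 11% in these data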;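 further: 0% = DMSO only wells and 100% = clavulanate high control wells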
Active calls of the source: *; . = no result shown.

SMILES	Neddyl block	NOD2 RIPK2 PPI	TLR4 MyD88 comp	GC-A act	TLR9-MyD88 inh	GC-B act	TLR9-MyD88 conf	BLA counter-1	TLR9 CHO cytotox	NOD2-RIPK2 conf	BLA counter-2
O=C(CCc1ccccc1)N[C@H]1[C@H](OC(=O)c2ccco2)CCC[C@]12C(=O)N(Cc1ccccc1)c1ccccc12	.	.	.	-5.3	.	-3.5	.	.	.	.	.
COc1cc(/C=N/Nc2nc3ccccc3[nH]2)cc(OC)c1O	22.6	5.4	-7.9	-4.6	-0.5	-5.9	.	.	.	.	.
C=CCn1c(Sc2ncc([N+](=O)[O-])s2)n[nH]c1=O	3.7	62.7*	.	11.8	32.3*	7.5	44.2*	-1.7	99.4*	76.7*	14.8*
C#CCOCCOCCOCCNc1nc(N2CCN(C(=O)[C@H](CCC(=O)O)n3cc([C@@H](N)CCCCN)nn3)CC2)nc(N2CCN(C(=O)[C@H](CCCCN)n3cc([C@@H](N)CC(N)=O)nn3)CC2)n1	-15.5	-13.1	.	2.8	-0.6	4.8	.	.	.	.	.
Nc1ccccc1C(=O)N1O[C@@H]2C=C[C@H]1CC2	15.8	-6.8	.	0.3	-6.3	1.9	.	.	.	.	.
CCOC(=O)c1c(NC(=O)c2ccccc2Cl)sc2c1CCc1ccccc1-2	27.9	-4.3	8.2	-4.4	7.3	-0.1	.	.	.	.	.
C[C@@H]1COc2cc(F)ccc2S(=O)(=O)N1C	.	.	.	-3.7	.	4.8	.	.	.	.	.
N#CC(C#N)=C1C=CC=CN1/C(=C\c1ccco1)C(=O)c1ccc(Br)cc1	.	90.6*	6.6	6.8	41.9*	-1.4	45.7*	5.1	98.0*	93.0*	18.1*
Cc1nc2c(n1O)CCC/C2=N\O	-3.5	2.9	10.3	5.6	8.2	-0.1	.	.	.	.	.
C=CCC[C@@H](Cc1ccc(F)cc1)C(=O)OC[C@@H](Cc1ccccc1)NC(=O)[C@@H](CC=C)CC(=O)N[C@@H](CO)Cc1ccccc1	-19.4	7.1	.	-0.3	-1.0	0.2	.	.	.	.	.
CC(=O)OCCc1[nH]c2ccccc2c1C	-15.2	-9.2	.	2.3	4.8	0.8	.	.	.	.	.
O=C(N=C1N(Cc2ccccc2)C[C@]2(C=C3CCCCC3n3c(=O)n(-c4ccccc4)c(=O)n32)N1C(=O)OCc1ccccc1)c1ccccc1 (some centres not stated)	.	.	.	-0.4	.	5.3	.	.	.	.	.
O=[N+]([O-])c1c(Nc2cccc(O)c2)cc(Cl)c2nonc12	-15.4	97.8*	.	14.0	46.2*	37.0*	60.6*	3.0	98.4*	107.5*	29.3*
CCOC(=O)c1c(C)nc2sc(C(=O)Nc3ccc(C(C)=O)cc3)c(N)c2c1-c1ccc(OC)cc1	.	25.3*	22.7	11.2	22.2*	0.1	18.1	24.1	16.3*	49.1*	54.5*
CCOC(=O)C1=C(C)NC(C)=C(C(=O)OCC)C1c1ccc(OC)cc1	.	-4.8	-7.0	-16.3	-2.6	1.6	.	.	.	.	.
CCC(=O)OCCNc1cc(Sc2nc3ccccc3s2)c2nonc2c1[N+](=O)[O-]	-15.7	48.5*	10.2	33.7	39.1*	28.2	60.5*	13.5	98.1*	75.1*	14.4*
Nc1nnnn1/N=C/c1ccc(O)cc1	2.9	-5.4	4.6	-1.4	13.2	-8.8	.	.	.	.	.
COC(=O)CSc1nnc(-c2ccc(NS(=O)(=O)c3c(C(C)C)cc(C(C)C)cc3C(C)C)cc2)o1	.	.	.	-1.3	.	6.1	.	.	.	.	.
Cc1nnc(Sc2cc(NCCCO)c([N+](=O)[O-])c3nonc23)s1	-5.4	40.7*	14.6	28.2	35.6*	10.4	64.0*	3.7	99.3*	59.9*	17.6*
O=C(CN1C(=O)/C(=C/c2ccc(F)cc2)SC1=S)NC1CCS(=O)(=O)C1 (configuration not stated)	-17.5	-13.6	.	-4.7	-0.2	-0.6	.	.	.	.	.
Nc1cccc2c1C(=O)N(C(=O)c1cccc(S(=O)(=O)N3CCCCCC3)c1)C2=O	.	28.2*	16.5	1.5	25.3*	-3.0	15.9	14.2	3.8	33.3*	38.2*
N#CC(C#N)=C1C=CC=CN1/C(=C\c1ccco1)C(=O)c1ccccc1	.	79.5*	-5.5	7.1	23.2*	-12.6	29.5*	9.4	98.1*	93.1*	16.8*
O=C(c1nc2n(n1)C(c1ccc(Cl)cc1)C=C(c1ccccc1)N2)N1CCOCC1 (configuration not stated)	.	47.6*	22.1	-3.1	41.9*	-7.2	11.8	12.0	1.1	27.1*	21.2*
NC(=O)/C(=N\OC(=O)c1ccco1)c1nc(-c2ccc(Br)cc2)cs1	-31.5	21.4*	18.7	4.2	36.5*	-6.5	20.0	19.6	7.7	43.3*	21.7*
O=C(Nc1ccc(F)cc1)c1nc(S(=O)(=O)Cc2ccccc2)ncc1Cl	-3.2	92.7*	.	41.6*	36.4*	14.1	47.8*	36.3	98.6*	90.1*	43.0*
SMILES	Neddyl block	NOD2 RIPK2 PPI	TLR4 MyD88 comp	GC-A act	TLR9-MyD88 inh	GC-B act	TLR9-MyD88 conf	BLA counter-1	TLR9 CHO cytotox	NOD2-RIPK2 conf	BLA counter-2
O=c1c2cc3cc(Cl)ccc3nc2ncn1CCc1c[nH]c2ccccc12	.	.	.	-6.2	.	-11.4	.	.	.	.	.
CCc1ccc(/C=C2\Oc3c(ccc(O)c3CN3CCN(C)CC3)C2=O)cc1	26.8	15.1	.	6.5	-0.4	-3.3	.	.	.	.	.
COCCCn1c(-c2ccco2)nc2ccccc2c1=O	-1.4	-9.5	-7.5	4.2	-10.3	0.6	.	.	.	.	.
Cc1ccccc1CS(=O)(=O)c1ncc(Cl)c(C(=O)Nc2ccc(F)cc2)n1	-2.7	93.9*	.	42.0*	34.5*	9.9	33.6*	19.9	89.6*	82.8*	33.1*
O=C(c1ccccc1)c1cc(Cl)ccc1N1C(=O)C=CC1=O	-9.8	58.8*	8.4	-56.1	33.1*	-21.7	37.5*	7.6	96.3*	89.0*	22.6*
Cc1ccc(NC(=O)c2nc(S(=O)(=O)Cc3ccccc3)ncc2Cl)cc1	8.6	91.8*	.	37.6	45.2*	14.9	45.4*	33.7	99.0*	90.0*	40.6*
Cc1ccccc1NC(=O)/C=C/c1ccc([N+](=O)[O-])s1	43.9*	39.1*	19.2	.	27.0*	.	28.3*	21.5	95.9*	37.5*	41.1*
O=C(/C=C/c1cn(CC(O)CN2CCCCC2)c2ccccc12)c1cccs1 (configuration not stated)	-15.1	28.3*	21.6	-15.3	25.0*	-7.0	22.1*	20.3	4.5	50.8*	50.2*
